Measurements taken from PubChem BioAssay (NCI).
Compounds without any hit were thinned out: in the full panel of roughly 83,000, 20% have a hit.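 Method: cells in 96-well plates; compound added at one concentration; 48 h incubation; percent growth measured; values under 10 scored active.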 Values without a mark were called inactive. Calls of active or inactive are those of the source.

Assays:
Assay in all cases: NCI-60 one-dose screen, 48 h (100 = growth as untreated, 0 = no growth, -100 = all killed)
Conditions in all cases: 10 µM unless noted
T-47D breast = test system: T-47D breast
BT-549 breast = test system: BT-549 breast
MDA-MB-435 melanoma = test system: MDA-MB-435 melanoma
SW-620 colon = test system: SW-620 colon
MCF7 breast = test system: MCF7 breast
HCT-116 colon = test system: HCT-116 colon
HCC-2998 colon = test system: HCC-2998 colon
KM12 colon = test system: KM12 colon

Row | Structure (SMILES) | growth (T-47D breast) | growth (BT-549 breast) | growth (MDA-MB-435 melanoma) | growth (SW-620 colon) | growth (MCF7 breast) | growth (HCT-116 colon) | growth (HCC-2998 colon) | growth (KM12 colon)
1 | CC12CCC3c4ccccc4CCC3(CO1)C2 (stereo not given) | 101% | 121% | 107% | 106% | 97.1% | 117% | 94.2% | 110%
2 | O=S(=O)(NCCCNc1nccc(-c2c(-c3ccc(F)c(O)c3)nc3occn23)n1)c1ccccc1 | 101% | 114% | 37.4% | 100% | 77.3% | 52.6% | 98.7% | 84.6%
3 | O=C1/C(=C/c2ccc(Cl)cc2)COc2ccc(O)cc21 | 83.5% | 80.5% | 64.7% | 2.28% (active) | 5.46% (active) | 4.5% (active) | 83.8% | 20.3%
4 | CC1=Nc2cnc(Nc3ccc(OCCN4CCCC4)cc3)nc2Nc2ccccc21 | 61.1% | 88.2% | 72.2% | 68.4% | 75% | 73.6% | 72.2% | 15.2%
5 | O=C1c2cc(Cl)ccc2S(=O)(=O)c2c(NCCCNCCO)nc3ccccc3c21 | -60% (active) | 21.7% | 2.67% (active) | -74.6% (active) | -16.2% (active) | -78% (active) | 78.5% | 20.1%
6 | CCOC(=O)C(=Cc1cccc(Br)c1)C(=O)OCC | 1.63% (active) | 28% | 23.7% | 25.9% | 11% | 14% | 101% | 11.9%
7 | Cn1cccc1C(=O)C1C(c2cccc([N+](=O)[O-])c2)C2C3CCCCC3CN2C12C(=O)Nc1ccc(Cl)cc12 (stereo not given) | 36.7% | 53.6% | 56.3% | 54.7% | 34.1% | 14.9% | 64.5% | 42.3%
8 | COc1cc(-c2nc(SCC(C)C)nc(Nc3cccc4ccccc34)c2C#N)cc(OC)c1OC | 70.3% | 110% | 99.3% | 95.3% | 94% | 37.7% | 118% | 97.5%
9 | CCOC(=O)C(=Cc1cccc(Cl)c1)C(=O)OCC | -5.34% (active) | 42.6% | 6.41% (active) | -46.6% (active) | 8.93% (active) | -47.5% (active) | 77.1% | 18%
10 | CC(=O)[C@@H]1CCC=C2CC[C@]3(C)[C@@H](CC[C@@H]4[C@@]5(C)CCCNC(C)(C)[C@@H]5CC[C@]43C)[C@H]21 | 33.9% | 75.9% | -71.1% (active) | -58.9% (active) | -72.9% (active) | -96.2% (active) | -93.8% (active) | -79% (active)
11 | Cc1nnc(NC(=O)c2nc(S(=O)(=O)Cc3ccc(F)cc3)ncc2Cl)s1 | 38.5% | 26.7% | 75.9% | -59.8% (active) | 44.7% | -0.743% (active) | 99.1% | 90.8%
12 | CCN(CC)CCNC(=O)c1cn2ncnc(Oc3ccc(NC(=O)Nc4ccc(Cl)c(C(F)(F)F)c4)c(F)c3)c2c1C | 64.5% | 30.3% | -78.8% (active) | -62.1% (active) | -65% (active) | -79.3% (active) | -88.9% (active) | -30.5% (active)
13 | COC(=O)CCC(=O)C(=O)OC | 61.3% [10 mM] | -12.2% [10 mM] (active) | 29.2% [10 mM] | 29.9% [10 mM] | 49.8% [10 mM] | 9.17% [10 mM] (active) | -38.5% [10 mM] (active) | 2.17% [10 mM] (active)
14 | O=C(Cn1c(=O)sc2ccccc21)NNS(=O)(=O)c1ccccc1[N+](=O)[O-] | 105% | 116% | 98.5% | 103% | 96.5% | 107% | 107% | 99.9%
15 | C=C1CC[C@@H]2[C@](C)(COC(C)=O)[C@H](OC(C)=O)CC[C@@]2(C)[C@@H]1CC(Sc1ccccc1)C1=CCOC1=O (stereo not given in full) | 7.94% (active) | -22.6% (active) | 101% | 0.833% (active) | 2.14% (active) | -34.6% (active) | 44.7% | 18.6%
16 | COC(=O)[C@H]1CCCN1C[C@@H](O)CN1C(=O)/C(=C\c2cc(OC)c(OC)c(OC)c2)c2ccccc21 | 86.7% | 111% | 96.5% | 95.7% | 70.5% | 92.8% | 102% | 98.9%
17 | O=C(NNC(=O)c1ccc(-n2cc(-c3ccccc3)nn2)cc1)Nc1ccccc1 | 102% | 97.9% | 105% | 101% | 99.4% | 94.3% | 116% | 107%
18 | O=C(Nc1ncc(Cc2ccc(Cl)c(C(F)(F)F)c2)s1)c1ccc2nnsc2c1 | 24.8% | 65.5% | 22.6% | 44.3% | 20.4% | 45% | 10.6% | 37.8%
19 | O=C(Cn1c(-c2ccc([N+](=O)[O-])cc2)nc2ccccc21)NNC(=O)c1cccnc1 | 71.2% | 97% | 86.2% | 103% | 25.9% | 82.1% | 98.5% | 87.2%
20 | O=C(NCCCN1CCOCC1)c1cccc(N2C(=O)/C(=C/c3ccc(F)cc3)SC2=S)c1 | 91.7% | 96.8% | 95.3% | 95.9% | 92.9% | 96.7% | 97.1% | 99.6%
21 | COc1ccc(NC(=O)c2sc3nc(C)c(C(=O)/C=C/c4cccc(OC)c4)cc3c2N)cc1 | 49.5% | 56.3% | 13.6% | 0.0421% (active) | 14.3% | 22.8% | 23.8% | 25.7%
22 | CC(C)(C)n1cc(-c2ccnc(NCCNS(=O)(=O)c3cccc4ccccc34)c2)c(-c2cccc(F)c2)n1 | -12.6% (active) | -80.9% (active) | -31.8% (active) | -26% (active) | -35% (active) | -87.2% (active) | -41.8% (active) | -14% (active)
23 | COc1cc(OC)cc(C2=C3CC[C@@H]4[C@H](CC[C@]5(C)C(=O)CC[C@@H]45)C3=CC3C(O)c4cccnc4N4C(=O)COC234)c1 (stereo not given in full) | 107% | 94.7% | 104% | 103% | 103% | 97% | 96.6% | 102%
24 | COc1ccccc1Nc1nc2c(s1)C1=CC[C@H]3[C@@H]4CC[C@H]([C@H](C)CCCC(C)C)[C@@]4(C)CC[C@@H]3[C@@]1(C)CC2 | 105% | 110% | 103% | 101% | 113% | 102% | 101% | 101%
25 | O=C(OCc1ccc2c(Cl)cc(Cl)c(O)c2n1)n1cncn1 | 36.1% | 50.4% | 27.9% | 24.7% | 23.2% | 30.1% | 54.4% | 21.8%
26 | CN(C)CCCC1(c2ccc(F)cc2)OCc2cc(-c3cncc4ccccc34)ccc21 (stereo not given) | 55.9% | 76.8% | 8.32% (active) | 34.2% | 23.5% | 22.5% | 7.15% (active) | 34.5%
27 | COC1C[C@H](O[C@@H]2C[C@H](O[C@@H]3C[C@H](O[C@@H]4C(=O)c5c(cc6cc(O[C@H]7C[C@@H](O[C@H]8C[C@@H](O)[C@H](O)C(C)O8)[C@H](O)C(C)O7)c(C)c(O)c6c5O)C[C@H]4C(OC)C(=O)[C@@H](O)[C@@H](C)O)OC(C)[C@H]3O)OC(C)[C@@H]2O)OC(C)[C@@H]1O (stereo not given in full) | -4.81% (active) | -20.4% (active) | -62% (active) | 9.73% (active) | 4.52% (active) | 4.82% (active) | -18.8% (active) | 4.61% (active)
28 | Cc1ccc(-n2c(=S)[nH]c3sc4c(c3c2=O)CCC(=O)C4)cc1 | 42.4% | 59.9% | -33.3% (active) | 17.8% | 14.7% | 36.2% | 80.8% | 41.7%
29 | CC1(C)CC[C@]2(C(=O)O)CC[C@]3(C)C(=CC[C@@H]4[C@@]5(C)C/C(=C/O)C(=O)C(C)(C)[C@@H]5CC[C@]43C)[C@@H]2C1 | 61.9% | 88.6% | 69.7% | 12% | 29.5% | 12.7% | 50.5% | 15.7%
30 | Oc1ccc(CCn2c(O)c(/C=C3\CN=c4ccccc4=N3)sc2=S)cc1 | 39.8% | 43.8% | 70.6% | 67.4% | 16.7% | 55.8% | 87.1% | 5.46% (active)
